Calpain2 inh – inhibitors of pig calpain II | purified calpain II, fluorogenic peptide substrate, 30 min | inhibition, % at 16 µM | 0.37% of 220,000 active | AID 1236;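 active = inhibition above about 50%, limit read from the data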
WT yeast gro inh – growth inhibition of WT yeast, mitochondrial fusion screen; inhibition, % at 10 µM; mitochondrial fusion phenotypic screen, WT strain; 2.1% of 190,000 active; AID 1362; in the data active = inhibition above about 58%; tested in S. cerevisiae
Lmaj promast – Leishmania major promastigote growth inhibition; Leishmania major promastigotes, resazurin fluorescence viability; inhibition, % at 10 µM; 9% of 200,000 active; AID 1063; in the data active = inhibition above about 50%;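 note: promastigotes grown with compound for 44 hours at 28 °C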
ROMK primary – human ROMK K+ channel modulation, primary screen. P48048. Tet-inducible ROMK, thallium flux fluorescence; actives lie on both sides. B-score at 10 µM. 2% of 130,000 active. AID 1918;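 active = signal ratio slope over the read window, or its plate-corrected B-score, at least 3 SD from the plate mean, either direction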;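 note: B-score of the F/F0 ratio slope over 7 to 12 s after thallium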
KCC2 mod – KCC2 (human) Cl- transport modulation | Q9H2X9 | KCC2 cells, thallium flux FluoZin-2 fluorescence | B-score of Tl+ flux slope (higher = more flux/activation; lower = inhibition) at 10 µM | 2.2% of 190,000 active;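 active = thallium flux slope and its plate-corrected score both differing from the plate sample mean at a set confidence after two filtering rounds, in either direction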;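 note: slope of fluorescence scaled to starting intensity during 10 to 20 s after thallium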
Target sequence (Q9H2X9 whole entry, looked up): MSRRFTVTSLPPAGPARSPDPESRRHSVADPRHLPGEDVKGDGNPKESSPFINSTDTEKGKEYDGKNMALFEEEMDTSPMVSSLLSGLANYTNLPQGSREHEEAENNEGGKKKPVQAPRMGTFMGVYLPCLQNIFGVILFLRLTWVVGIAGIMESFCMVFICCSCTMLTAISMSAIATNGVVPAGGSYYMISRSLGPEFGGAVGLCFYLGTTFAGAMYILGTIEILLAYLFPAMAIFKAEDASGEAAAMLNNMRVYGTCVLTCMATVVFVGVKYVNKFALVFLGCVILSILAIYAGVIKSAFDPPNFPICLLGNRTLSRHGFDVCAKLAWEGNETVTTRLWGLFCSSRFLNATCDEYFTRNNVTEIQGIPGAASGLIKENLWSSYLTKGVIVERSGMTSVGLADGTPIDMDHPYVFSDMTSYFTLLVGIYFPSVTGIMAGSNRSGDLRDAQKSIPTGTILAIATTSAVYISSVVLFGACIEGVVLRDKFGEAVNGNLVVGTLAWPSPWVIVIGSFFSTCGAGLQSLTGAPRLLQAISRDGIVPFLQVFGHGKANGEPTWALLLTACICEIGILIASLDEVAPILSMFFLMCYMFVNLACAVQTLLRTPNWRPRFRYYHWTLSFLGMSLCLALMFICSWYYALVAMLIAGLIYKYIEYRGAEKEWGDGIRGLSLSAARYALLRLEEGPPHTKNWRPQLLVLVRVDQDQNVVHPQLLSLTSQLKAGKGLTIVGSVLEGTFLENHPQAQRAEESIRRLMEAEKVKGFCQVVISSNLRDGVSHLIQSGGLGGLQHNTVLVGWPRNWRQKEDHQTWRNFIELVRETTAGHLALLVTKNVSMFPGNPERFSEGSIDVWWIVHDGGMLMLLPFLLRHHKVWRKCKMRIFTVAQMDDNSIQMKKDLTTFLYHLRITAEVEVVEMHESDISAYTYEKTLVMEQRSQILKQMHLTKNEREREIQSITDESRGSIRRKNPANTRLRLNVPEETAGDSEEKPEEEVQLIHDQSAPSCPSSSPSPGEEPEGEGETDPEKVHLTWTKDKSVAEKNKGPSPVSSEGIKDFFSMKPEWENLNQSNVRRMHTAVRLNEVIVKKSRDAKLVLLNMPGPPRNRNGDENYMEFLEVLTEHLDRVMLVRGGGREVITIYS
Each line names hits and unclear results; the compound was inactive in the other large screens. This is a sample that favours compounds with a hit; in the whole collection about 12% have one here.

COc1cccc(OCC(O)CN2CCN(CCN3C(=O)c4cccc5cccc(c45)C3=O)CC2)c1 (stereo not drawn)	Lmaj promast 100.0 (no result: KCC2 mod)
Cc1cc(C)c(OCCOCCN(C)C)c(Br)c1	Lmaj promast 96 (no result: ROMK primary)
Cc1cc(Br)ccc1OCC(=O)NNC(=O)Cc1ccccc1	none
Oc1ccc(C=Nc2ccc3ncccc3c2)c(O)c1	Lmaj promast 93
CC1=NN(C(N)=S)C(=O)C1N=Nc1ccc(C)cc1C (stereo not drawn)	WT yeast gro inh 70, Lmaj promast 60, KCC2 mod 21
OC(C#CCCN1CCCCC1)(c1ccccc1)c1ccccc1	none (no result: WT yeast gro inh, Lmaj promast, ROMK primary)
Oc1ccc(CNc2ccc(F)cc2)c2cccnc12	none
O=C1NC(=S)S/C1=C\c1ccc(SCc2ccccc2)o1	WT yeast gro inh 83, KCC2 mod 29
COc1ccc(-n2c(C)cc(/C=C3\SC(=S)NC3=O)c2C)cc1	none (no result: ROMK primary)
CN1C(=O)C(O)(CC(=O)c2ccccc2O)c2cc(Br)ccc21 (stereo not drawn)	none (no result: ROMK primary)
CC(=O)OCC(OC(C)=O)C(OC(C)=O)C(OC(C)=O)C(=O)Nc1ccccc1 (stereo not drawn)	none
CCOC(=O)C(C(=O)Nc1nc2ccccc2s1)C1CCCCC1 (stereo not drawn)	Lmaj promast 85 (no result: ROMK primary)
CCOC(=O)C1CCCN(Cc2cn[nH]c2-c2ccc(F)cc2F)C1 (stereo not drawn)	none
COc1ccc(Cl)cc1-n1c(C)cc(C(=O)O)c1C	none
CC(=O)N1CCC(=NNc2ncc(C(F)(F)F)cc2Cl)CC1	none
Cc1ccc(Nc2nnc(C3C(=O)N(C)C4(C)CC3c3cc(Br)ccc3O4)s2)cc1 (stereo not drawn)	Lmaj promast 68.8 (no result: ROMK primary)
c1ccc(-c2nc(-c3cccnc3)n[nH]2)cc1	none (no result: ROMK primary)
CS(=O)(=O)N1CCN(C2C3CC4CC(C3)CC2C4)CC1 (stereo not drawn)	Lmaj promast 79.8
CCOC(=O)C1=C(c2cccc(Oc3ccccc3)c2)NC(=S)NC1C (stereo not drawn)	WT yeast gro inh 64.2
CC1CCCCC1NCc1cccc([N+](=O)[O-])c1 (stereo not drawn)	Lmaj promast 83.0
O=C(CSc1ccccc1)NCCCN1CCOCC1	Lmaj promast 77 (no result: KCC2 mod)
CCc1ccccc1Nc1nc(N)nc(CSCC(=O)Nc2ccc(C)c(C)c2)n1	Lmaj promast 85.0 (no result: ROMK primary)
C/C(CCC12CC3CC(CC(C3)C1)C2)=N\NC(N)=S	WT yeast gro inh 78, Lmaj promast 100
CCc1ccc(N/C(N)=N/c2nc(CSc3ncccn3)cc(=O)[nH]2)cc1	none
O=C(CSc1ccc2nnc(-c3ccc(F)cc3)n2n1)NCC1CCCO1 (stereo not drawn)	none (no result: Calpain2 inh)
c1ccc(CN2CCC(Nc3nc(-c4ccccc4)nc4ccccc34)CC2)cc1	Lmaj promast 100 (no result: ROMK primary, KCC2 mod)
Cc1ccc(NC(=O)Cc2nnc(N)s2)cc1	none (no result: WT yeast gro inh, Lmaj promast, ROMK primary)
NC(=S)Nn1c(-c2ccccc2)nc2ccccc2c1=O	none
CCN(CC)S(=O)(=O)c1ccc(OCCNS(C)(=O)=O)cc1	none
Cc1cc(/C=C2\SC(=S)NC2=O)c(C)n1-c1ccc(O)cc1	ROMK primary -4.4, KCC2 mod -5.5 (no result: WT yeast gro inh, Lmaj promast)
S=C(Nc1ccc(Cl)cc1)N1CCCCC1	none (no result: ROMK primary)
COc1ccc2[nH]c(=O)c(C(c3nnnn3C3CCCC3)N(C)C3CCCCC3)cc2c1 (stereo not drawn)	Lmaj promast 53 (no result: KCC2 mod)
O=C(CN1CCCC1)Nc1ccc(OCc2ccccc2)cc1	none
CCCCOC(=O)C1=C(C)Nc2ncnn2C1c1ccc(OCC)c(OC)c1 (stereo not drawn)	none (no result: ROMK primary)
O=C(CSc1c2c(nc3ccc(Cl)cc13)CCCC2)NCCCN1CCOCC1	none
CC(=O)/C=C/c1ccccc1O	none
Cc1ccc(NC(=O)CSC(N)=O)cc1Cl	KCC2 mod -3.54 (no result: ROMK primary)
O=C(NCc1ccccn1)C1CCN(Cc2cnn(-c3ccccc3)c2-n2cccc2)CC1	none
C=CCNC(=O)/C(C#N)=C/c1ccc2c(c1)OCCO2	none
CC1(C)CC2CC(C)(CN2C(=S)Nc2ccccc2)C1 (stereo not drawn)	none (no result: ROMK primary)
Oc1ccc(-c2csc(-c3cccnc3)n2)cc1O	none (no result: WT yeast gro inh, Lmaj promast, ROMK primary, KCC2 mod)
O=C(Cn1cc([N+](=O)[O-])cn1)Nc1nccs1	none (no result: ROMK primary)
COC(=O)C1C(c2ccccc2)C(C(=O)OCc2ccco2)C1c1ccccc1 (stereo not drawn)	WT yeast gro inh 76
COc1ccccc1OCCNC(=O)C1CCCCC1	none
O=C(O)C1CC=CCC1C(=O)Nc1ccccc1C(=O)N1CCN(c2ccc(Cl)cc2)CC1 (stereo not drawn)	none
COc1cccc(CC2(CO)CCCN(Cc3cn[nH]c3-c3ccccc3)C2)c1 (stereo not drawn)	none (no result: KCC2 mod)
CCCCCc1ccc(C(=O)CCCC)c(=S)[nH]1	WT yeast gro inh 66.4, ROMK primary 3.84, KCC2 mod 119
CCOc1ccc(NC(=S)Nc2cccc3cnccc23)cc1	WT yeast gro inh 58
COC(=O)NC(=C(Cl)Cl)S(=O)(=O)c1ccccc1	Lmaj promast 97
COc1ccc(NS(=O)(=O)c2ccc3nc(COc4cccc5ccccc45)[nH]c3c2)cc1	Lmaj promast 95.2
COc1ccc(-c2ccc(=O)n(CC(=O)N3CCN(c4ccccc4OC)CC3)n2)cc1	Lmaj promast 92 (no result: Calpain2 inh, ROMK primary)
CCOc1ccccc1-n1c(SCC(=O)NC2CCCC2)nnc1-c1ccoc1C	none (no result: ROMK primary)
CCCSc1nc(-n2ncc(C#N)c2N)c2c3c(sc2n1)CCC(C)C3 (stereo not drawn)	WT yeast gro inh 64 (no result: KCC2 mod)
O=C(NC1CCCCC1)C1Cc2ccccc2CN1S(=O)(=O)c1ccc(F)cc1 (stereo not drawn)	none (no result: ROMK primary)
CCNC(=S)Nc1ccc(OCC)cc1	Lmaj promast 65.3
COc1ccc(C(C)=O)cc1CN1CCCCC1	none (no result: ROMK primary)
O=S(=O)(c1ccc(N2CCN(CCO)CC2)nc1)N1CCCCC1	Lmaj promast 60.2 (no result: ROMK primary)
Cc1cccc(N2CCN(C(c3ccncc3)c3nnnn3C(C)(C)C)CC2)c1C (stereo not drawn)	Lmaj promast 87
CC(OC(=O)c1ccc2c(c1)C(=O)N(Cc1ccncc1)C2=O)C(=O)Nc1cccc(Cl)c1Cl (stereo not drawn)	none (no result: ROMK primary)
CCCCN(C(=O)c1c(C)[nH]c(C(=O)OCC)c1C)c1ccccc1	none (no result: ROMK primary)
O=C(C1CCCO1)N1CCN(C(=S)Nc2ccc(F)cc2)CC1 (stereo not drawn)	Lmaj promast 56
CCc1ccccc1NC(=S)N(CCN(C)C)Cc1cccs1	none
Cc1c(Cl)cccc1NC(=O)COC(=O)c1c2c(nc3ccccc13)CCN(Cc1ccccc1)C2	Lmaj promast 99
Cc1ccc(-c2nn(-c3ccccc3)cc2C=C2C(=O)CC(C)(C)CC2=O)cc1	Lmaj promast 96.5
COc1ccc(CNCCC(c2ccccc2)C2CCOC(C)(C)C2)cc1 (stereo not drawn)	Lmaj promast 91
COc1ccc(NS(=O)(=O)c2cc(NC(=O)CNC(=O)c3ccc(C)s3)ccc2Cl)cc1	Lmaj promast 84.1 (no result: ROMK primary)
COc1ccc(Cl)cc1NC(=O)NC(C)C	Lmaj promast 94.8 (no result: ROMK primary)
c1csc(CNCc2ccncc2)c1	none
CC(C)C(=O)Nc1ccc(C(=O)N/N=C/c2cc(Br)cc(Br)c2O)cc1	Lmaj promast 89
CN(/N=C/c1ccc(C(C)(C)C)cc1)C1=NCCN1	Lmaj promast 56
Cc1cc(C)c(OCCCCN(C)C)c(Br)c1	Lmaj promast 85
O=C(CS(=O)(=O)c1cccc(C(F)(F)F)c1)Nc1ccccc1Cl	none (no result: ROMK primary)
CCOc1ccc(N(CC(=O)NCCc2ccc(Cl)cc2)S(=O)(=O)c2c(C)[nH]c(=O)[nH]c2=O)cc1	none

Screens from PubChem.
